Measurements from the supplement of paper PMC10498489.
About 330 (14%) of roughly 2,300 compounds showed activity. Only a sample is shown. Values without a mark were called inactive.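 The calls were made as follows: active = median modified Z-score above 1.96; inactive = 1.96 or below.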

Tested on: HepG2 Srxn1-GFP reporter cells (+30 nM CDDO-Me)
Assay: Srxn1-GFP intensity median modified Z-score relative to plate median; higher = stronger NRF2 / oxidative stress reporter activation, active = hit call of the paper
Conditions: 10 µM; exposure time: 24h
Summary of the method: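 Per-cell cytoplasmic GFP was measured on confocal images of formaldehyde-fixed, Hoechst-stained HepG2 Srxn1-GFP BAC reporter cells, excluding images with fewer than 100 cells. Before this, the cells (20,000 per well, 96-well plates) were co-exposed for 24 h to compound at 10 μM and an NRF2 activator at 30 nM with ≤0.1% DMSO, in three replicate plates. Each value is the median over replicates of the per-plate modified Z-score of GFP intensity. That score was scaled with 1.4826 × median absolute deviation.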

Structure (SMILES)	Srxn1-GFP intensity median modified Z-score
CCNC1CN(CCCOC)S(=O)(=O)c2sc(S(N)(=O)=O)cc21 (stereo not drawn) [euspeclibcmpd1945]	-0.371
CCCCOC(=O)c1ccc(O)cc1 [euspeclibcmpd905]	0.67
N#CCC(=O)NN [euspeclibcmpd1098]	3.08 (active)
CCOC(=O)C1=C(COCCN)N=C(C)C(C(=O)OC)C1c1ccccc1Cl (stereo not drawn) [euspeclibcmpd713]	22.6 (active)
CC(=O)OC1CCC2(C)C3CC(=O)C4(C)C(CC5OC6(CCC(C)CO6)[C@@H](C)C54)C3CC[C@H]2C1 (stereo partly drawn) [euspeclibcmpd1545]	-0.224
CCCCC(=O)Oc1ccccc1C(=O)O [euspeclibcmpd1887]	14.5 (active)
CC(=O)O[C@H]1CC[C@@]2(C)C(CC[C@]3(C)C2CC=C2C4CC(C)(C)CC[C@]4(C)CC[C@]23C)C1(C)C (stereo partly drawn) [euspeclibcmpd1641]	-0.192
CCN(C(=O)COC(=O)C1=NNC(=O)CC1)C1CCS(=O)(=O)C1 (stereo not drawn)	1.01
COc1cc2occ(-c3ccc(OC)c(OC)c3OC)c(=O)c2cc1OC [euspeclibcmpd2240]	0.129
O=S1(=O)CCC(N(C2CC2)S(=O)(=O)c2ccc(F)c(Cl)c2)C1 (stereo not drawn)	1.31
O=C(O)CN1C(=O)c2cccc3cccc(c23)C1=O [euspeclibcmpd433]	2.2 (active)
OC[C@H](O)[C@@H](O)CO [euspeclibcmpd2221]	-0.0632
Cc1cc(=O)n(-c2ccccc2)[nH]1 [euspeclibcmpd1143]	-0.434
Clc1ccc(COC(Cn2ccnc2)c2ccc(Cl)cc2Cl)cc1 (stereo not drawn) [euspeclibcmpd413]	15.1 (active)
O=[N+]([O-])c1cccc2c[nH]nc12 [euspeclibcmpd1788]	-0.00617
COc1cc(NS(C)(=O)=O)ccc1N=c1c2ccccc2[nH]c2ccccc12 [euspeclibcmpd557]	-1.65
CC(=O)Nc1ccc(OC(=O)c2ccccc2O)cc1 [euspeclibcmpd1988]	-0.258
CC(C)=CC1C(C(=O)O)C1(C)C (stereo not drawn) [euspeclibcmpd2019]	0.889
CC[C@H]1OC(=O)C(C)[C@@H](O[C@H]2C[C@@](C)(OC)[C@@H](O)[C@H](C)O2)[C@H](C)[C@@H](O[C@@H]2O[C@H](C)C[C@H](N(C)C)[C@H]2O)[C@](C)(O)CC(C)C(=NOCOCCOC)C(C)[C@@H](O)[C@]1(C)O (stereo partly drawn) [euspeclibcmpd567]	-0.00752
C[C@@H]1CC[C@@]2(OC1)O[C@H]1CC3C4CC[C@H]5C[C@@H](O)CC[C@]5(C)C4CC[C@]3(C)[C@H]1[C@@H]2C (stereo partly drawn) [euspeclibcmpd2432]	-0.319
CN(C)[C@@H]1C(O)=C(C(N)=O)C(=O)[C@@]2(O)C(O)c3c(c(O)c4c(Cl)ccc(O)c4c3O)C[C@@H]12 (stereo partly drawn) [euspeclibcmpd85]	-0.132
C[N+]1(C)C2CC[C@H]1C[C@@H](OC(=O)C(O)c1ccccc1)C2 (stereo partly drawn) [euspeclibcmpd149]	0.332
Nc1ccc(S(=O)(=O)c2ccc(N)cc2)cc1 [euspeclibcmpd82]	0
CC(=O)OC1CCC23C(=O)OC45CCC(c6coc(O)c6)C4(C)CCC2C5CCC3(O)C1 (stereo not drawn) [euspeclibcmpd1387]	-1.25

Structure (SMILES)	Srxn1-GFP intensity median modified Z-score
N=C(N)NCCCC(N)C(=O)O (stereo not drawn) [euspeclibcmpd695]	-0.363
C[C@H](CCC(=O)O)[C@H]1CCC2C3C(=O)CC4CC(=O)CC[C@]4(C)C3CC(=O)[C@@]21C (stereo partly drawn) [euspeclibcmpd2057]	-0.197
COC(=O)N=c1[nH]c2ccc(C(=O)c3ccccc3)cc2[nH]1 [euspeclibcmpd378]	19.3 (active)
O=C(CCc1ccccc1)NCCO	1.29
CC(=O)Oc1cccc(C)c1 [euspeclibcmpd1228]	-0.455
CCC[C@@H]1C[C@@H](C(=O)N[C@@H]([C@H]2O[C@H](SC)[C@H](O)[C@@H](O)[C@H]2O)[C@@H](C)O)N(C)C1	1.1
Cn1c(SC2CCCCC2=O)nnc1-c1cccc(Br)c1 (stereo not drawn)	4.66 (active)
NC(C=O)C(O)NNCc1ccc(O)c(O)c1O (stereo not drawn) [euspeclibcmpd32]	-0.0581
CCCC[C@@H](CC)COC(=O)C(C#N)=C(c1ccccc1)c1ccccc1 [euspeclibcmpd936]	0.649
CC(C)C(N)C(=O)OCCOCn1cnc2c(=O)[nH]c(=N)[nH]c21 (stereo not drawn) [euspeclibcmpd757]	0.568
CC(=O)O[C@]1(C(C)=O)CCC2C3=CC(Cl)=C4CC(=O)CC[C@]4(C)C3CC[C@@]21C (stereo partly drawn) [euspeclibcmpd746]	-0.232
CCc1cccc2c(C(=O)COC(=O)c3c4c(nc5ccccc35)CCC(C(C)(C)C)C4)c[nH]c12 (stereo not drawn)	1.73
CCN(CCO)CCCC(C)N=c1cc[nH]c2cc(Cl)ccc12 (stereo not drawn) [euspeclibcmpd728]	0.226
CCCCC1=NC2(CCCC2)C(=O)N1Cc1ccc(-c2ccccc2-c2nn[nH]n2)cc1 [euspeclibcmpd676]	-0.243
O=P(O)(O)C(O)(Cc1cccnc1)P(=O)(O)O [euspeclibcmpd2383]	-0.244
Cc1c(NS(=O)(=O)C(C)C)c(=O)n(-c2ccccc2)n1C	1.19
CC(=O)Oc1ccccc1C(=O)O [euspeclibcmpd28]	61 (active)
Oc1c(Cl)cc(Cl)c2cccnc12 [euspeclibcmpd537]	2.82 (active)
O=C(OCc1ccccc1)c1ccccc1 [euspeclibcmpd510]	0.252
N=c1[nH]c(=N)c2nc(CNc3ccc(C(=O)NC(CCC(=O)O)C(=O)O)cc3)cnc2[nH]1 (stereo not drawn) [euspeclibcmpd911]	10 (active)
CN[C@@H]1C(O)[C@@H](O[C@@H]2[C@@H](O)[C@H](O[C@H]3OC(CN)=CC[C@H]3N)[C@@H](N)C[C@H]2N)OC[C@]1(C)O (stereo partly drawn) [euspeclibcmpd452]	-0.626
Clc1ccc(CSC(Cn2ccnc2)c2ccc(Cl)cc2Cl)cc1 (stereo not drawn) [euspeclibcmpd401]	22.5 (active)
CC(=O)OC1=C2C(C)C(O)CC(O)(C(OC(=O)c3ccccc3)C3C4(OC(C)=O)COC4CC(O)C3(C)C1=O)C2(C)C (stereo not drawn) [euspeclibcmpd1937]	0.285
CCOC(=O)N=c1[nH]c2ccccc2[nH]1 [euspeclibcmpd787]	-0.0391
